Data on 41 compounds can be found in PubChem BioAssay (NCATS).

Several values for one entry are separate records, joined by “and”; a condition that tells them apart may be missing. Identical values can stand only once. Values without a mark were called inactive. Results filed as inconclusive are left out. Activity calls are given as the source filed them. Unless noted, how the calls were made is not given here.

Test [1] in a line: qHTS assay to identify inhibitors of the type 1 interferon - major histocompatibility complex class I in skeletal muscle: Counter screen cell viability and HiBit confirmation (AID 1347412; active means well fitted curve in the direction sought with a large enough effect; an effect the other way counts as inactive or inconclusive; further: potency means the concentration at half of the fitted maximal effect; on activity change, negative = inhibition: on the % scale 0 is the no-effect control and ±100 the full control effect; on all read-outs here: nearly all actives have a fitted effect of over 60% in size). To be noted: iHSKM muscle cells + IFN-b, HiBiT or CellTiter-Glo, 24 h; for activity change, negative = inhibition: at 45.9 µM (top of the series). In a few lines: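 HLA-B*08:01–HiBiT knock-in immortalized human myoblasts (C25cl48) stimulated with 4.0 ng/ml human IFN-beta and dosed with compound in a 12-point 1:3 titration (top final 46 uM). After 24 hrs at 37 C, HiBiT lytic luminescence or CellTiter Glo ATP read out.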

For test [2], the target named is Nuclear receptor subfamily 1 group I member 2 (Rattus norvegicus) (UniProt Q9R1A7). Nature of the test: qHTS assay for small molecule activators of the rat pregnane X receptor (rPXR) signaling pathway (AID 651751). Further: 0% is about no effect. The settings on record: rPXR reporter cells, luciferase (One-Glo), 24 h. (In qHTS, concentration-response curves come from the screen itself.)
In the next test the test system is astro. Nature of the test: Drug repurposing screens with cells derived from glioblastoma tumor samples (AID 1345199; active means well fitted curve in the direction sought with a large enough effect; an effect the other way counts as inactive or inconclusive; further: nearly all actives have a fitted effect of over 40% in size; further: potency means the concentration at half of the fitted maximal effect). The settings on record: viability, ATP luminescence, 48 h; series mostly up to 45.9 µM. In outline:
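Four patient lines of CD133+ GBM neurospheres were screened at several concentrations; hits were retested in those lines plus three slower-growing GBM lines, using 48-hour treatment and ATP-based viability.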

Test [3] in a line: qHTS assay for small molecule activators of the human pregnane X receptor (PXR) signaling pathway (AID 720659). Further: 0% is about no effect. To be noted: DPX-2 HepG2 CYP3A4-luciferase, 24 h; series mostly up to 92.3 µM.

Nuclear receptor subfamily 1 group I member 2 (Rattus norvegicus), sequence (Q9R1A7 whole entry, looked up): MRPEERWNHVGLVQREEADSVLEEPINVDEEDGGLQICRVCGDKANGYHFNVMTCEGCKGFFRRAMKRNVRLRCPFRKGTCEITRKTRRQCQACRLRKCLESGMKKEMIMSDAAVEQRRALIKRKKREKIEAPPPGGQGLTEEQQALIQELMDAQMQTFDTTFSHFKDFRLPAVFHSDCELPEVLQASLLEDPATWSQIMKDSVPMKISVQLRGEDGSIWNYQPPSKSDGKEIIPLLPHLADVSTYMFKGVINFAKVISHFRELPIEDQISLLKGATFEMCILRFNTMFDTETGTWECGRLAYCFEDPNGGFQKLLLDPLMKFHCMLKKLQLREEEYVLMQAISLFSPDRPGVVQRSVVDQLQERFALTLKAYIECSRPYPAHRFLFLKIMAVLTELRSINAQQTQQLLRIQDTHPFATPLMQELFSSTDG

Take `CN[C@@H]1C[C@@H](c2ccc(Cl)c(Cl)c2)c2ccccc21`: the activity change, negative = inhibition in test [1] (HiBiT) was -7.12%; in test [1] (Viability), -20.4%.

Consider `CCOP(=O)(NC(C)C)Oc1ccc(SC)c(C)c1` (centres undefined), for which the max response in test [2] is 6.18% and 2.21%.

For the compound `COc1ccc2c(c[n+](C)c3c4cc5c(cc4ccc23)OCO5)c1OC`, the Potency was 7.01 µM (active) in test [1] (HiBiT) and 8.83 µM (active) in test [1] (Viability).

On to `O=C(O)COc1ccccc1`, for which the Potency result with astro was “inactive”. In addition, the max response in test [2] is -3.8%. Further, in test [3], the compound was classed as inactive.

Take `Nc1ccc(Cl)cc1`: the Potency result with astro is “inactive”. In test [2], the max response is 3.79%. In test [3], the result was inactive.

For the compound `O=C(O)CCCOc1ccc(Cl)cc1Cl`, in test [2], the max response was 8.43%. Also, in test [3], the compound was classed as inactive.

On to `O=c1[nH]c2ccc(Cl)cc2c(N[C@@H]2CN3CCC2CC3)c1-c1nc2ccccc2[nH]1`, for which the values for the Potency in test [1] (HiBiT) and in test [1] (Viability) were 3.52 µM (active) and 17.6 µM (active), respectively.

As for `c1cc2ccc3cccc4ccc(c1)c2c34`, the Potency result with astro is “inactive”. The max response in test [2] is 6.39% and 2.28%. Further, the call in test [3] was inactive.

Take `CC[C@@]1(O)C(=O)OCc2c1cc1n(c2=O)Cc2cc3ccccc3nc2-1`: in test [1] (HiBiT), the Potency was 1.76 µM (active) and 1.98 µM (active). Besides, the activity change, negative = inhibition in test [1] (Viability) was -5.85% and -9.34%.

Consider `CCCCCCCCCCCCCCCC[N+](C)(C)C`, for which the Potency in the test on astro is 11.2 µM (active). Further, the compound was classed as inactive in test [3].

On to `Nc1ccc([N+](=O)[O-])cc1`, for which the Potency result in the test with astro is “inactive”. Moreover, in test [2], the max response was -0.553%. The result in test [3] was inactive.

For `O=[N+]([O-])c1c(Cl)c(Cl)cc(Cl)c1Cl`, in the test on astro, the Potency entry is “inactive”. Further, the max response in test [2] was 3.25%. The compound was classed as inactive in test [3].

For `Clc1cnc(Oc2ccc(Oc3ncc(Cl)cc3Cl)cc2)c(Cl)c1`, the max response in test [2] is 9.03%. The compound was called inactive in test [3].

Take `CCCCCCCCc1ccc(O)cc1`: the Potency entry in the test with astro was “inactive”. In addition, in test [2], the max response is 3.32% and -2.12%.

`CS(=O)(=O)c1ccc(C(=O)C2C(=O)CCCC2=O)c([N+](=O)[O-])c1`: the Potency result in the test with astro is “inactive”. The max response in test [2] is 1.13%.

As for `O=C(O)c1cc(Oc2ccc(C(F)(F)F)cc2Cl)ccc1[N+](=O)[O-]`, the Potency entry in the test on astro was “inactive”. In addition, in test [2], the max response is 2.53%. The outcome in test [3] was inactive.

Regarding `O=[N+]([O-])c1cc([N+](=O)[O-])c2ccccc2c1`, the outcome in test [3] was inactive.

`C=CC(=O)NCNC(=O)C=C`: the Potency result in the test on astro was “inactive”. Further, in test [2], the max response was 1.16% and 0.492%. Also, in test [3], the result was inactive.

For `CCN1CCN(C(=O)Cc2ccc(Nc3ncc(F)c(Nc4ccc(C(=O)Nc5ccccc5Cl)cc4)n3)cc2)CC1`, the Potency in test [1] (HiBiT) was 14 µM (active).

On to `CC(C)(O)C(=O)Nc1ccc([N+](=O)[O-])c(C(F)(F)F)c1`, for which, in test [2], the max response is -13.9%.

On to `Cc1[nH]nc2ccc(-c3cncc(OC[C@@H](N)Cc4c[nH]c5ccccc45)c3)cc12`, for which the Potency in test [1] (HiBiT) is 1.11 µM (active).

`C1CCC(NC2CCCCC2)CC1`: the Potency entry in the test with astro is “inactive”. For the same compound, the max response in test [2] is -4% and -4.51% and -0.383%. The compound was classed as inactive in test [3].

For `CN(C)NC(=O)CCC(=O)O`, the max response in test [2] was -0.418% and -0.734%.

On to `O=C(O)COc1nc(Cl)c(Cl)cc1Cl`, for which the Potency entry with astro is “inactive”. The max response in test [2] is -1.37%.

Regarding `OCCCBr`, the Potency result with astro is “inactive”. In addition, the max response in test [2] is -2.6%. Further, the compound was called inactive in test [3].

As for `CCCCOC(=O)c1ccccc1C(=O)OCc1ccccc1`, in the test on astro, the Potency entry is “inactive”. Also, the max response in test [2] is 7.11% and 9.37%.

For the compound `O=S(=O)(O)C(F)(F)C(F)(F)C(F)(F)C(F)(F)F`, in the test on astro, the Potency entry is “inactive”. Moreover, in test [2], the max response is -0.463% and -1.11%.

For `Nc1c(Cl)c(Cl)c(Cl)c(Cl)c1Cl`, in the test on astro, the Potency entry is “inactive”. Moreover, the max response in test [2] was 0.456%. For the same compound, the call in test [3] was inactive.

Turning to `Cc1cc(O)ccc1Cl`, the Potency entry with astro was “inactive”. Moreover, the max response in test [2] is -6.09%. Also, in test [3], the compound was called inactive.

As for `C/C=C(/C)C(=O)O[C@H]1C(C)=C2[C@H]([C@@H]1OC(=O)CCCCCCC)[C@@](C)(OC(C)=O)C[C@H](OC(=O)CCC)[C@@]1(O)[C@H]2OC(=O)[C@@]1(C)O`, the Potency in test [1] (HiBiT) is 0.0079 µM (active).

Regarding `CN(C)[C@@H]1C(=O)C(C(N)=O)=C(O)[C@@]2(O)C(=O)C3=C(O)c4c(O)cccc4[C@@](C)(O)[C@H]3[C@H](O)[C@@H]12`, the Potency entry in the test on astro was “inactive”. Besides, in test [2], the max response is 4.53% and -0.0906% and -2.17%.

For `O=S(=O)(O)C(F)(F)C(F)(F)C(F)(F)C(F)(F)C(F)(F)C(F)(F)C(F)(F)C(F)(F)F`, the max response in test [2] was 2.44% and 1.44%. Besides, the result in test [3] was inactive.

Turning to `COc1nn(CSP(=S)(OC)OC)c(=O)s1`, the max response in test [2] is -6.79%. Moreover, the compound was classed as inactive in test [3].

Regarding `O=[N+]([O-])/N=C1\NCCN1Cc1ccc(Cl)nc1`, the Potency result in the test on astro is “inactive”. Also, the max response in test [2] is 4.35%. Also, the call in test [3] was inactive.

Consider `CC1=C(O)C(=O)C=C2C1=CC=C1[C@@]2(C)CC[C@@]2(C)[C@@H]3C[C@](C)(C(=O)O)CC[C@]3(C)CC[C@]12C`, for which, in test [1] (HiBiT), the Potency is 0.787 µM (active).

As for `CCCCCC[C@H]1C(=O)O[C@H](C)[C@H](NC(=O)c2cccc(NC=O)c2O)C(=O)O[C@@H](C)[C@@H]1OC(=O)CC(C)C`, the figures for the activity change, negative = inhibition in test [1] (HiBiT) and in test [1] (Viability) were -17.2% and -10.9%, respectively. In test [3], the compound was classed as inactive.

On to `Nc1ccc(Sc2ccc(N)cc2)cc1`, for which, in the test on astro, the Potency result was “inactive”. Moreover, the max response in test [2] is 10.3% and 6.87%.

In the case of `O=C(O)C(Cl)Cl`, the Potency result in the test with astro was “inactive”. In addition, the max response in test [2] is 4.19% and -3.77%. The compound was called inactive in test [3].

Regarding `CC(C)[C@]12O[C@H]1[C@@H]1O[C@]13[C@]1(O[C@H]1C[C@H]1C4=C(CC[C@@]13C)C(=O)OC4)[C@@H]2O`, in test [1] (HiBiT), the Potency was 0.0625 µM (active). In test [1] (Viability), the activity change, negative = inhibition was -10.5%.

As to `CCCCCCCCCC(CC)c1ccc(S(=O)(=O)O)cc1` (centres undefined), the Potency result with astro is “inactive”. Moreover, the max response in test [2] is 0.683% and -5.48%.

As for `CCOCCOC(C)=O`, the Potency result in the test on astro was “inactive”. The max response in test [2] was -2.9%. In test [3], the call was inactive.
